This note sets out measurements from PubChem BioAssay AID2284128 (EPA ToxCast).

The source made the active and inactive calls. The calls were made as follows: active = hit-call score of the fitted dose curve at least 0.9, where 1 is the maximum; inactive = score below 0.9.

Chain of human Phosphatase (PTEN), PTEN (gene 5728) (P60484 whole entry, looked up): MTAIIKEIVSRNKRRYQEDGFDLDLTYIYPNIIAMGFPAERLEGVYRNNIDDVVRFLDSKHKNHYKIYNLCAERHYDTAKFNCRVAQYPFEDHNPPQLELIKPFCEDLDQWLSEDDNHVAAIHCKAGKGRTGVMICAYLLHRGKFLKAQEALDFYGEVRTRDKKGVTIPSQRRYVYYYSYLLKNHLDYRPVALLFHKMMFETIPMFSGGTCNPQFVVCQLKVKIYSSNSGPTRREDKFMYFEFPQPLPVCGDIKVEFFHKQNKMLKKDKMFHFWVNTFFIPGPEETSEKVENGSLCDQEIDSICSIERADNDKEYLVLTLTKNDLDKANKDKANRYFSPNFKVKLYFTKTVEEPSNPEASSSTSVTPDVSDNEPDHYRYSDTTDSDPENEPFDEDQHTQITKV

This experiment addresses human Phosphatase (PTEN), PTEN (gene 5728) (UniProt P60484). As to the kind of experiment: ERF_TW_ENZ_hPTEN: Eurofins (ERF) Enzymatic LeadHunter Assay for human Phosphatase (PTEN). As to the method:
ERF_TW_ENZ_hPTEN is a biochemical, single-readout assay that uses extracted gene-proteins in a cell-free assay. Measurements were taken 1 hour after chemical dosing in a 96-well plate. See PTEN Human Phosphatase Enzymatic Assay, Panlabs.ERF_TW_ENZ_hPTEN is an assay component calculated from the ERF_TW_ENZ_hPTEN assay. It is designed to measure enzyme activity using a type of enzyme reporter as detected by fluorescence intensity with spectrophotometry technology.Data from the assay component ERF_TW_ENZ_hPTEN was analyzed at the assay endpoint, ERF_TW_ENZ_hPTEN, in the positive analysis fitting direction relative to DMSO as the negative control and baseline of activity. Using a type of enzyme reporter, loss-of-signal activity can be used to understand changes in enzymatic activity as they relate to gene PTEN. To generalize the intended target to other relatable targets, this assay endpoint is annotated to the phosphatase intended target family, where the subfamily is dual-specific phosphatase.
Human recombinant phosphatase PTEN expressed in E. coli is used. Test compound and/or vehicle is preincubated with 2 ug/ml enzymedouble dagger for 15 minutes at 37C in modified Tris-HCl buffer pH 8.5. The reaction is initiated by addition of 100 uM DiFMUP for 60 minutes. Determination of the amount of DiFMU formed is read spectrofluorimetrically at 358 nm/450 nm. […]
In general, AC50 refers to the concentration giving half of the maximal activity seen. Consider `O=C(/C=C/c1ccc(O)cc1)CC(=O)/C=C/c1ccc(O)cc1`, for which the AC50 was 5 µM (active).
